# Compound activity from PubChem BioAssay.
# ALDH1A1 block: ALDH1A1 (human) enzyme inhibition; Purified ALDH1A1, NADH fluorescence, propionaldehyde substrate; AID 1030; 220,000 tested, 7.3% active; P00352; Potency, µM (doses to about 75.3 µM), without a hit: at the top dose activity, negative = inhibition, most hits filed as inhibitors; active = well fitted inhibition curve with a large enough effect, not every such curve was filed as active; inconclusive = small, poorly fitted or top-dose-only effect, or another doubt; inactive = no such curve, though single readings can be large or run the other way;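 also: potency is read from the fitted curve at half-maximal effect; plate controls were no enzyme wells and a reference inhibitor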
# HPGD inh: blocks human HPGD enzyme activity; P15428; purified HPGD, NADH fluorescence kinetic, PGE2 substrate; Potency, µM, without a hit: at the highest dose activity change, negative = inhibition, actives largely listed as inhibitors; 150,000 tested, 4.3% active; AID 894; active = well fitted inhibition curve with a large enough effect, not every such curve was filed as active; inconclusive = small, poorly fitted or top-dose-only effect, or another doubt; inactive = no such curve, though single readings can be large or run the other way; also: potency is read from the fitted curve at half-maximal effect; % is scaled to controls: 0 for no effect and ±100 for the full control effect
# Target sequence (P15428 whole entry, looked up): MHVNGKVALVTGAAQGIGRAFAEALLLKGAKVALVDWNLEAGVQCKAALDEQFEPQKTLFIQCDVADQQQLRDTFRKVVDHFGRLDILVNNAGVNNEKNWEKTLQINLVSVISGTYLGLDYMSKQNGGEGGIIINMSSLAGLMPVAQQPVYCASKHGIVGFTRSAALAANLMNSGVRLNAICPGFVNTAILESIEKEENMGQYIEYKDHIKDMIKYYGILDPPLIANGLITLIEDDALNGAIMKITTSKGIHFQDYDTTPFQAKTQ
#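 20 nM HPGD preincubated 15 min at room temperature with compound in 50 mM Tris-HCl pH 8, 0.01% Tween 20. Started with 1 mM NAD+ and 30 uM prostaglandin E2; NADH fluorescence (360/450 nm) read 5 times over 30-s intervals, last minus first.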
# HTT ATP protect: Huntington cell model cytoprotection by ATP luminescence. PC12 HTT-Q103 induced, cytoprotection, ATP luminescence, 40 h. Potency, µM (top dose mostly 56.4 µM), for the others: cytoprotection (ATP increase), most hits filed as activators. 230,000 tested, 0.14% active; also: potency is read from the fitted curve at half-maximal effect; % of control where 0% means no effect; nearly all actives have a fitted effect of over 45% in size
#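 Rat PC12, Q103 Htt exon1-GFP fusion, ecdysone promoter; tebufenozide inducer 100 nM final; compound titration; qHTS, 1500 cells/well; ATPlite luminescent read.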
# HttQ103 aggreg: mutant huntingtin aggregation inhibition; PC12 HttQ103-GFP aggregates, Acumen cytometry, 40 h; Potency, µM (top dose mostly 46.1 µM), inactives show at the top dose activity change, negative = inhibition, usual class: inhibitors; 220,000 tested, 1.1% active; also: potency is read from the fitted curve at half-maximal effect; % is scaled to controls: 0 for no effect and ±100 for the full control effect; nearly all actives have a fitted effect of over 60% in size
#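 PC12 cells stably carrying ecdysone-inducible HTT exon 1 Q103–GFP were induced with tebufenozide (100 nM final) and treated with library compounds in titration. GFP aggregates in lysates were counted by laser scanning cytometry.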
# IMPase Li inh: cell-permeable IMPase inhibitors with lithium potentiation; CHO-M1 cells, IP1 TR-FRET (IP-One), carbachol + lithium; Potency, µM (series often up to 59.4 µM), for inactives: top-dose activity, negative = IMPase inhibition, most hits filed as inhibitors; 210,000 tested, 0.35% active;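 also: IP1 builds up when IMPase is blocked and the TR-FRET signal falls; potency is read from the fitted curve at half-maximal effect; plate controls were basal vehicle for no effect and high inhibitor control for full effect; nearly all actives have a fitted effect of over 50% in size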
#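 CHO-M1, 2000 cells/well, 16–30 h culture; cpd + low Li+, 30 min 37C; lysis with d2-IP1/Eu-anti-IP1 Ab, 10 min RT; TR-FRET 665/620 ratio and 620 channel; AC50 via Hill.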
# IMPase cell inh: cell-permeable inhibitors of inositol monophosphatase (IMPase); CHO-M1 cells, IP1 accumulation, HTRF TR-FRET ratio; inhibition (IP1 accumulation), % at 46.1 µM; 120,000 tested, under 10 active; P97697; active = well fitted curve in the direction sought with a large enough effect in the signal ratio, not every such curve was filed as active; inconclusive = small, poorly fitted or top-dose-only effect, or a change in a side signal; inactive = no such curve, though single readings can be large or run the other way; the % refers to the signal ratio;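 also: cells stimulated with carbachol in lithium chloride buffer; plate controls were DMSO basal wells for no effect and reference inhibitor wells for full effect; higher means more IMPase inhibition seen as more IP1 and lower FRET ratio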
# Target sequence (P97697 whole entry, looked up): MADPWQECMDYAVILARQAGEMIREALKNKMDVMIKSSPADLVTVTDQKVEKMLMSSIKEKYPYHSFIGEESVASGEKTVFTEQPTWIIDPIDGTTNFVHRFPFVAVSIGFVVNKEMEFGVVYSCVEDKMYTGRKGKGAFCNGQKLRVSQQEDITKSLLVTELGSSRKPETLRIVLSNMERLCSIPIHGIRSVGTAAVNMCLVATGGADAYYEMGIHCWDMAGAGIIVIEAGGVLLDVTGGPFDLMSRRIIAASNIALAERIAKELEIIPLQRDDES
#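 Seeded CHO-M1 cells were dosed with compound at up to 46 uM, stimulated with carbachol for 30 min, then lysed in IP-One detection reagents. Higher IP1 lowers the TR-FRET signal.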
# * hit, by the source's call; u = inconclusive; x = not tested or not shown; [ ] = dose if it differs, or a comment. The list is not random: actives were taken first. Their share in the collection is about 9.4%. Unless noted, calls follow the shape of the dose curve; as a rule, active = well fitted curve in the direction sought with a large enough effect; inconclusive = small, poorly fitted or top-dose-only effect, or another doubt; inactive = no such curve, though single readings can be large; an effect the other way counts as inactive or inconclusive.
SMILES,ALDH1A1 block,HPGD inh,HTT ATP protect,HttQ103 aggreg,IMPase Li inh,IMPase cell inh
CNc1nc(-c2ccoc2)nc2ccccc12,u,x,3%,x,-8%,x
CCn1c(SCC(=O)c2cc(OC)ccc2OC)nnc1-c1ccncc1,x,x,13%[0.074 µM],x,x,x
S=C([S-])NCCNC(=S)[S-].[Zn+2],11µM*,10µM*,u,x,20%,x
CCOC(=O)/C(=C/C=C1\Sc2cc(OCC)c(OCC)cc2N1CC)C(C)=O,-7%,x,-59%,u,55%,x
COc1ccc(C2C(C(=O)Nc3cccnc3)=C(C)Nc3nc(-c4ccc(OC)c(OC)c4)nn32)cc1 (configuration not stated),x,x,x,x,x,4
O=c1[nH]c(=S)c2[nH]c(=O)n(-c3ccccc3)c2[nH]1,0%[13.5 µM],-16%,-1%[10 µM],x,1%,x
COC(=O)Cn1c(=NC(=O)c2ccc(OC)c(OC)c2)sc2cc(OC)ccc21,u,u,-12%[10 µM],10%,8.9µM*,x
CC(C)C(=O)NNc1ccc(C(F)(F)F)cn1,8%,x,-3%[10 µM],2%[9.22 µM],x,x
CCOc1cc(C(=O)Nc2cccc(-c3nc4ccccc4o3)c2)cc(OCC)c1OCC,x,x,x,x,x,2
O=C(NNC1OC(CO)C(O)C(O)C1O)c1cccc(Br)c1 (configuration not stated),11µM*,x,-55%,-14%,-5%,x
COc1ccc(C(=O)NNC(=S)NC(=O)c2ccco2)cc1,-6%,-13%,-46%,20µM*,-8%[38.3 µM],10
CCN(CC)S(=O)(=O)c1cccc(NC(=O)c2cc(-c3cccs3)nn2-c2ccccc2)c1,-7%,-20%,19%[10 µM],-14%,4%,x
Cc1ccc(S(=O)(=O)NC2c3cccc4cccc(c34)C2Sc2n[nH]c(N)n2)cc1 (configuration not stated),4µM*,-14%,0%[10 µM],24%,6%,-5
COc1ccc(OC)c(C2C3=C(N=C4SCC(=O)N42)c2ccccc2CC3)c1 (configuration not stated),u,22µM*,21%,11%[9.22 µM],22%[38.3 µM],4
OC[C@@H]1O[C@@H](n2cnc3c(NC4CCCCC4)ncnc32)[C@@H](O)[C@H]1O,x,x,-33%[1.9 µM],x,x,5
Cc1ccc(S(=O)(=O)Nc2ccc(N(C)C)cc2)cc1,u,x,-31%[1.9 µM],9%[9.22 µM],14%,x
CCc1ccccc1NC(=O)Cn1c(=O)n(CC(=O)NCCc2ccccc2)c(=O)c2ccccc21,x,x,x,x,x,5
CC(C)C[C@H](N)c1nnc(S(=O)(=O)Cc2cccc(F)c2)o1,13µM*,-27%,-18%[0.074 µM],u,39%[38.3 µM],-9
COc1cc(N(C)C)c([N+](=O)[O-])cc1C(=O)NC(C)CNc1ccc([N+](=O)[O-])cc1Cl (configuration not stated),1.6µM*,-20%,-4%[10 µM],-3%,10%,-7
COC(=O)[C@@]1(Cc2ccccc2)[C@H]2c3cc(C(=O)N4CCCC4)n(Cc4ccc(S(C)(=O)=O)cc4)c3C[C@H]2CN1C(=O)c1ccccc1,-11%,-4%,27%,x,6%,x
CC(OC(=O)c1oc2ccccc2c1CSC1CCCCC1)C(=O)NC(N)=O (configuration not stated),2µM*,-17%,-44%[10 µM],u,1%,x
CC1(C)Cc2c(sc3c2c(=N)n(Cc2ccco2)c(=O)n3CC(=O)Nc2ccc(Cl)cc2)CO1,20µM*,-21%,-29%[0.074 µM],u,43%[38.3 µM],3
CCNC(=O)/C=C/c1cccc(Br)c1,x,x,-9%,1%,x,x
CCCN1Cc2cccc(C(=O)NC(C)c3cccs3)c2C1=O (configuration not stated),4µM*,-8%,8%,-3%,27%[38.3 µM],-2
COCCNC(=O)Cn1cc(C(=S)N2CCCCC2)c2ccccc21,-12%,x,-5%,-18%,4%,x
SMILES,ALDH1A1 block,HPGD inh,HTT ATP protect,HttQ103 aggreg,IMPase Li inh,IMPase cell inh
Cc1cccc(NC(=O)COC(=O)c2ccc3c(=O)n4c(nc3c2)CCC4)c1,u,-13%,14%[10 µM],1%,8%,x
CCOC(=O)Nc1ccc(OCc2nnc3c4ccccc4c(C)nn23)cc1,0%,x,-44%,18%,16%,x
O=C(NC(c1ccc(Cl)cc1)c1cc(Cl)c2cccnc2c1O)c1cccnc1 (configuration not stated),-4%,-15%,-71%[10 µM],8.9µM*,-6%,x
CCCCN1CSC(=S)N(Cc2ccccc2)C1,3.5µM*,-21%,0%[10 µM],x,1%,x
O=C(CSc1nnnn1-c1ccccc1)Nc1ncc2c(n1)CC(c1ccco1)CC2=O (configuration not stated),5µM*,-12%,4%,8%,10%[38.3 µM],9
CC(C)(C)N1CSC(=S)N(Cc2ccccc2)C1,32µM*,x,-12%,-23%,-4%,x
COc1cc2ncnc(NCc3cccc(Cl)c3)c2cc1OC,-3%,x,-77%,14µM*,6%,x
N#Cc1c(-c2ccco2)c2c([nH]c1=S)CCCC2,20µM*,16µM*,-9%[10 µM],13%,-23%,-15
O=C1N/C(=C/c2ccc(N3CCOCC3)o2)C(=O)N1c1cccc(Cl)c1,18µM*,x,-36%[10 µM],u,24%,x
CC(C)Cn1c(SC(C)C(=O)Nc2ccc3c(c2)OCCO3)nc2ccccc2c1=O (configuration not stated),16µM*,-14%,17%[10 µM],-9%,19%[38.3 µM],6
CN1/C(=C\C(=O)C[n+]2cccc(C(N)=O)c2)C(C)(C)c2ccccc21,7%,x,-52%[10 µM],-13%,3%,x
O=c1c2[nH]c3ccc(Br)cc3c2ncn1CCCn1ccnc1,u,u,5%,-10%,5.6µM*,-6
CCOC(=O)c1ccc(N2C(=O)CC(N3CCOCC3)C2=O)cc1 (configuration not stated),25µM*,-3%,-2%[0.074 µM],16%,13%[38.3 µM],-1
COC(=O)c1ccc(NC(=O)CN(C)Cc2cccc(F)c2)cc1,-9%,x,-8%,5%,2%,x
OC(CCN1CCOCC1)(c1ccc(Cl)cc1)C1CCCCC1 (configuration not stated),7.1µM*,3%,5%[10 µM],-8%,38%[38.3 µM],21
Cc1ccccc1NC(=O)c1ccc(S(=O)(=O)N(C)C)cc1,9%,-3%,-22%,-25%,-2%,0
COc1cc(C2CC(=O)N(CC(=O)NCC3CCCO3)c3ccccc3S2)cc(OC)c1OC (configuration not stated),u,x,-40%,15%,7%,x
Cc1cc(NC(=O)CSc2nncn2-c2ccccc2)no1,0%,x,-31%,-8%,-9%,x
O=C(CSc1cccs1)Nc1ccc2ccccc2c1,u,28µM*,13%,7%,26%[38.3 µM],10
